One sequence from publication PMC7862700, “An all-to-all approach to the identification of sequence-specific readers for epigenetic DNA modifications on cytosine” can be followed below.

Holding throughout (assay): DAPPL (digital affinity profiling via proximity ligation, sequencing); 10 mM Tris-HCl pH 7.5, 50 mM NaCl, 1 mM DTT, 4% glycerol, room temperature, 30 min; GST-TFs on glutathione beads, 16-mer random dsDNA library, 0.1% formaldehyde crosslink after washing; high values mean tight binding
In one assay the target is T1, FEV (Homo sapiens, UniProt Q99581 1-238).
T1 sequence: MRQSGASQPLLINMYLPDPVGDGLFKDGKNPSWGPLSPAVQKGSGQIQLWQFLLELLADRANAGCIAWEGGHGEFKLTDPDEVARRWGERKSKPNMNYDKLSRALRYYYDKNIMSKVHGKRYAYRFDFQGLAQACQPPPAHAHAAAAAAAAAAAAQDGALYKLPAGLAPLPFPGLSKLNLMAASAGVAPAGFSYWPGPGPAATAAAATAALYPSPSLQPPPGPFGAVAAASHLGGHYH
The following applies: protein: recombinant; tags: N-terminal GST; dsDNA, one strand shown. The method in brief:
(§1)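 Yeast served to express human transcription factors as GST fusions, which were then captured on glutathione beads and labelled with DNA barcodes. Pooled with a tag-only sample, they were incubated with 200 nmole of a 16-mer random double-stranded DNA library for 30 min at room temperature in Tris/NaCl/DTT/glycerol buffer, washed, crosslinked with 0.1% formaldehyde, ligated by proximity, amplified by PCR and sequenced. Dividing each hexamer's read frequency for a factor by its frequency for the tag-only sample gives the binding signal.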

Another assay concerns the target ETV5 (Homo sapiens, UniProt P41161 1-510). The following applies: protein: recombinant; tags: N-terminal GST; dsDNA, one strand shown. The gist of the method: as §1
A further assay has as its target HSF1 (Homo sapiens, UniProt Q00613 1-529). The following applies: protein: recombinant; tags: N-terminal GST; chain copies: 3; dsDNA, one strand shown. The gist of the method: as §1
For another assay, the target named is T2, SPIC (Homo sapiens, UniProt Q8N5J4 1-248).
T2 sequence: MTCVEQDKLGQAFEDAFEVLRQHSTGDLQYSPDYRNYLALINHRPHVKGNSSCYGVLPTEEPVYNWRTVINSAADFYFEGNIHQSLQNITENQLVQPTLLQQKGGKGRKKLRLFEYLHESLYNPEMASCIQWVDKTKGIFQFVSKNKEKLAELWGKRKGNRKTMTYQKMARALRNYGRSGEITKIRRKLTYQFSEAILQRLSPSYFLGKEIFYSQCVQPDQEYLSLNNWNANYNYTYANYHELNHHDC
Particulars: protein: recombinant; tags: N-terminal GST; dsDNA, one strand shown. The method in brief: as §1

The target in the next assay is ELF4 (Homo sapiens, UniProt Q99607 1-663). The following applies: protein: recombinant; tags: N-terminal GST; dsDNA, one strand shown. The method in brief: as §1
ELF4, sequence (Q99607 whole entry): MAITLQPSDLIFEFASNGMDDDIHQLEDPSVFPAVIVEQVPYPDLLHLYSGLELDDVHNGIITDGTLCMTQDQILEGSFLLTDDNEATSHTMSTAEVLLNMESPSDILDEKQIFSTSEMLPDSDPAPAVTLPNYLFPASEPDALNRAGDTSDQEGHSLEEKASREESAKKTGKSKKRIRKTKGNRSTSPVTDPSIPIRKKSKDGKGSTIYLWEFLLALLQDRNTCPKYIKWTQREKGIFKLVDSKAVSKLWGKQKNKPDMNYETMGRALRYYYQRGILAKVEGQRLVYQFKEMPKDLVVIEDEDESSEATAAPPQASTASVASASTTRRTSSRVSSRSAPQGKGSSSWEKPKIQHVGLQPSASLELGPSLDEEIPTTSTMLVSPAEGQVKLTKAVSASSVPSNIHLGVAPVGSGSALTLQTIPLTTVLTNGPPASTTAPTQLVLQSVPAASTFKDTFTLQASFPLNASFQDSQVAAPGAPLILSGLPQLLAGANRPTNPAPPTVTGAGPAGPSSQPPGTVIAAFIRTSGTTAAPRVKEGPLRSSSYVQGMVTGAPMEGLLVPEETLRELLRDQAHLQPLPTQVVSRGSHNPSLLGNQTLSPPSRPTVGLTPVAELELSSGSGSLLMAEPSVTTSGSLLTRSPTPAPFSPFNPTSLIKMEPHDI
In another assay the target is T3, ELK4 (Homo sapiens, UniProt P28324-2 1-405).
T3 sequence: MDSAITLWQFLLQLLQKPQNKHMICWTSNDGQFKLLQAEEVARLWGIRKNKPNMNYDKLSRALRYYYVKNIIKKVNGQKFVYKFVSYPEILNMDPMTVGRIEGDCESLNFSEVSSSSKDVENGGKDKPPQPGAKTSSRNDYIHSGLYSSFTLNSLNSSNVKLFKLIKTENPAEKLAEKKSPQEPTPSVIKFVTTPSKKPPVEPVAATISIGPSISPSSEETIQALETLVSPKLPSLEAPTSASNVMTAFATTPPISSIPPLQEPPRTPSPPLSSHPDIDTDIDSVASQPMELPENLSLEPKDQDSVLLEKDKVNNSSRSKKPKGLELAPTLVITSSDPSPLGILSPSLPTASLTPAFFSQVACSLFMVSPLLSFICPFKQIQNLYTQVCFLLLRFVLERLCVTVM
Particulars: protein: recombinant; tags: N-terminal GST; dsDNA, one strand shown. The method in brief: as §1

For another assay, the target named is T4, ETV2 (Homo sapiens, UniProt O00321 1-342).
T4 sequence: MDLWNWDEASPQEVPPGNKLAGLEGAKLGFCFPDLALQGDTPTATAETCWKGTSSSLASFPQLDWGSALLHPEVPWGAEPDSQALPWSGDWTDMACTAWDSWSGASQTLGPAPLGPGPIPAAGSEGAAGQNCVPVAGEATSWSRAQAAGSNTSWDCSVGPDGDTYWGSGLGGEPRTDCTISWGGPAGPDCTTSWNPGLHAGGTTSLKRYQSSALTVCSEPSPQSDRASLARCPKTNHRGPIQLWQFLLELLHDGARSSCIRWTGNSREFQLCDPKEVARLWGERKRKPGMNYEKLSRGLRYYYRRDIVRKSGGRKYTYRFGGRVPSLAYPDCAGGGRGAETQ
Particulars: protein: recombinant; tags: N-terminal GST; dsDNA, one strand shown. The gist of the method:
as §1

A further assay concerns the target T5, ELF3 (Homo sapiens, UniProt P78545 1-371).
T5 sequence: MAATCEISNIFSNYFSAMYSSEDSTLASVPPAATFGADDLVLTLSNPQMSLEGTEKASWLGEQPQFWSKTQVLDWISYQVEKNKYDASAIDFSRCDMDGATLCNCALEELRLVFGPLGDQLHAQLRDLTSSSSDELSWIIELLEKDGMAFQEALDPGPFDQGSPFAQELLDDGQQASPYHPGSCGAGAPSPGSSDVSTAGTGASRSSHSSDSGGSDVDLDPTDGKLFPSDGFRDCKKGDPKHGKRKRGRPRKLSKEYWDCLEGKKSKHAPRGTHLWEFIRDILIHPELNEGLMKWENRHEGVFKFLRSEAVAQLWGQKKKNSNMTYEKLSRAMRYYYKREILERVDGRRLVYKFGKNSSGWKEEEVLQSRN
Particulars: protein: recombinant; tags: N-terminal GST; dsDNA, one strand shown. The method in brief: as §1

In a further assay the target is CRX (Homo sapiens, UniProt O43186 1-299). The following applies: protein: recombinant; tags: N-terminal GST; dsDNA, one strand shown. The method in brief:
as §1

The target in the next assay is ETV1 (Homo sapiens, UniProt P50549 1-477). The following applies: protein: recombinant; tags: N-terminal GST; dsDNA, one strand shown. The method in brief: as §1
ETV1, sequence (P50549 whole entry): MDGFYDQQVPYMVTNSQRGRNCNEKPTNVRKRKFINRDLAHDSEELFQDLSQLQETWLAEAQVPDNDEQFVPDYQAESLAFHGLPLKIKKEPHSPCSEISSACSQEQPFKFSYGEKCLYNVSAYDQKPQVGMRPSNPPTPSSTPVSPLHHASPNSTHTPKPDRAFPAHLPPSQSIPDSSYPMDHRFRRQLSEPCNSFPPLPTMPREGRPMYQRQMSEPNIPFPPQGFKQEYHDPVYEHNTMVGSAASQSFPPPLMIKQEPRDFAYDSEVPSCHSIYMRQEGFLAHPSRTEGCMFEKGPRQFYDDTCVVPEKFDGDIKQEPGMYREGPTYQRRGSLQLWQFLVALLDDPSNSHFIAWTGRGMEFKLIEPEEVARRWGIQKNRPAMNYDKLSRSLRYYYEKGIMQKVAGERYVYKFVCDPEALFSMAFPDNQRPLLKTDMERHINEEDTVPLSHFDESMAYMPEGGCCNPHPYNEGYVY
A further assay deals with T6, ERF (Homo sapiens, UniProt P50548 1-548).
T6 sequence: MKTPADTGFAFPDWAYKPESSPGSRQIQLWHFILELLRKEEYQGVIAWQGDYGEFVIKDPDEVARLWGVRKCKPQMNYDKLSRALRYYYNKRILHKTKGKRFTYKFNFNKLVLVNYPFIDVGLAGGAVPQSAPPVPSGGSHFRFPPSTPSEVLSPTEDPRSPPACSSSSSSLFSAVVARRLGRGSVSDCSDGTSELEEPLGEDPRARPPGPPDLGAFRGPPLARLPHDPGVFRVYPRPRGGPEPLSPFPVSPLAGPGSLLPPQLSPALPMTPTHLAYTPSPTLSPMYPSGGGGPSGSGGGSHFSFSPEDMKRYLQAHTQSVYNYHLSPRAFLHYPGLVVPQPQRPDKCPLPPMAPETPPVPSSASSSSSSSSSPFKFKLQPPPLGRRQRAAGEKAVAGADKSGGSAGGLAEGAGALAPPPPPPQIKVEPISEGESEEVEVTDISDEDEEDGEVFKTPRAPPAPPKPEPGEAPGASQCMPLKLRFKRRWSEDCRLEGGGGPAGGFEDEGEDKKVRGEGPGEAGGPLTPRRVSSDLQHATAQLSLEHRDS
Particulars: protein: recombinant; tags: N-terminal GST; dsDNA, one strand shown. The gist of the method:
as §1

A further assay addresses T7, ETV3L (Homo sapiens, UniProt Q6ZN32 1-361).
T7 sequence: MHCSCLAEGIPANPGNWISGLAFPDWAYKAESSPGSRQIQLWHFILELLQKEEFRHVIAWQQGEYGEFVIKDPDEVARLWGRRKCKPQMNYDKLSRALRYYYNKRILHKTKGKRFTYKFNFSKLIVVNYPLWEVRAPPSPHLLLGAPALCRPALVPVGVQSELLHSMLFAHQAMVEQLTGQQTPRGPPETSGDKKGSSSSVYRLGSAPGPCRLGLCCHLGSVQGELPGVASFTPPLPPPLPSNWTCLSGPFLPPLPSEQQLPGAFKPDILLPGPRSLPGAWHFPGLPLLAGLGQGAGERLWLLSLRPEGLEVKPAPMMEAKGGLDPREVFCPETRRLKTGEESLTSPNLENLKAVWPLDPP
The following applies: protein: recombinant; tags: N-terminal GST; dsDNA, one strand shown. The gist of the method:
as §1

The target of the next assay is T8, ETS2 (Homo sapiens, UniProt P15036 1-469).
T8 sequence: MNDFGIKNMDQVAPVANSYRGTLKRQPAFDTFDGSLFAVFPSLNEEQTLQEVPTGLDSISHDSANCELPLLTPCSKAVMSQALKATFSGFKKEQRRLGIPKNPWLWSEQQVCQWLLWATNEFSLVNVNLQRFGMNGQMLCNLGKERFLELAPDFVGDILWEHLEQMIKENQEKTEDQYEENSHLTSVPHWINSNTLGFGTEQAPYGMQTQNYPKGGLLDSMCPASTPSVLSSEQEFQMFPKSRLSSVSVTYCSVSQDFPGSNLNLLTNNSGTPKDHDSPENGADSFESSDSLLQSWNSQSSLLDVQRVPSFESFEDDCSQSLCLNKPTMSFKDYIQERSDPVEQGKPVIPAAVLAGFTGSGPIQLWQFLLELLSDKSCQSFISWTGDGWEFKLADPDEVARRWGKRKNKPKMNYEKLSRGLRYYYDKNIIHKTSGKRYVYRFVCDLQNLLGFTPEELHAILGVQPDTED
The following applies: protein: recombinant; tags: N-terminal GST; dsDNA, one strand shown. The method in brief:
as §1

A further assay deals with T9, SPDEF (Homo sapiens, UniProt O95238 1-335).
T9 sequence: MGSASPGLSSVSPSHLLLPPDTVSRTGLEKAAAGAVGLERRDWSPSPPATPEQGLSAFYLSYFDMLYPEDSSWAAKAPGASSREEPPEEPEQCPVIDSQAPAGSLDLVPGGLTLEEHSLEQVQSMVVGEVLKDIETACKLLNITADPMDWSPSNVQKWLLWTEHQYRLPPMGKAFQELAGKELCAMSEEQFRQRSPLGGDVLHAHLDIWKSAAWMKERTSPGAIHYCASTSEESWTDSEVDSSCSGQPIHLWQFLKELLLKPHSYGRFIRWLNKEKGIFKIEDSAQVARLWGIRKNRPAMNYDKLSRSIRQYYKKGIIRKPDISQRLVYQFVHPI
Particulars: protein: recombinant; tags: N-terminal GST; dsDNA, one strand shown. The method in brief: as §1

The target of the next assay is T10, ETV7 (Homo sapiens, UniProt Q9Y603 1-341).
T10 sequence: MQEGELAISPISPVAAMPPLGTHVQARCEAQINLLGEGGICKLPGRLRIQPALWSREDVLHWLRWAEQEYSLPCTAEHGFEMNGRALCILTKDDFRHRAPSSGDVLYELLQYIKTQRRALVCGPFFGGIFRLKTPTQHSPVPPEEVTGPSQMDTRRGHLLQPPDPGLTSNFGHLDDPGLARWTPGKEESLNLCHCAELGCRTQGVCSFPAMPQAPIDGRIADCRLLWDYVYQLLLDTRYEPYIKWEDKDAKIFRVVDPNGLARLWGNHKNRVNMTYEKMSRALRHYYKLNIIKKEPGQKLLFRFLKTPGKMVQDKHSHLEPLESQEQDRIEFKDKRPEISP
The following applies: protein: recombinant; tags: N-terminal GST; dsDNA, one strand shown. The method in brief: as §1

A further assay deals with T11, ELF5 (Homo sapiens, UniProt Q9UKW6-2 1-255).
T11 sequence: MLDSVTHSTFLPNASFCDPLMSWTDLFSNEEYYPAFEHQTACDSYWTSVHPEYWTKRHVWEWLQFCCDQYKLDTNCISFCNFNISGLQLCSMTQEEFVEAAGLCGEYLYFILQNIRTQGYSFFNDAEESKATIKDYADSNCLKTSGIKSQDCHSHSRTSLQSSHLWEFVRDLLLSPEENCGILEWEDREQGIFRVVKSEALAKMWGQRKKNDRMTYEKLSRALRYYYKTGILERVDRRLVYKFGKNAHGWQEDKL
The following applies: protein: recombinant; tags: N-terminal GST; dsDNA, one strand shown. The gist of the method: as §1

Another assay concerns the target T12, ETV3 (Homo sapiens, UniProt P41162-2 1-143).
T12 sequence: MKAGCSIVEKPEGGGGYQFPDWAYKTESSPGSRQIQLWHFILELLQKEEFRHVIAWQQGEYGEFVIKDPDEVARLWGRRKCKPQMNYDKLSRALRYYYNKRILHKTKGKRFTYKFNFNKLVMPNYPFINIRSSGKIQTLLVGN
The following applies: protein: recombinant; tags: N-terminal GST; dsDNA, one strand shown. The method in brief: as §1

The next assay has as its target ETV6 (Homo sapiens, UniProt P41212 1-452). The following applies: protein: recombinant; tags: N-terminal GST; dsDNA, one strand shown. The method in brief:
as §1

ETV5, sequence (P41161 whole entry): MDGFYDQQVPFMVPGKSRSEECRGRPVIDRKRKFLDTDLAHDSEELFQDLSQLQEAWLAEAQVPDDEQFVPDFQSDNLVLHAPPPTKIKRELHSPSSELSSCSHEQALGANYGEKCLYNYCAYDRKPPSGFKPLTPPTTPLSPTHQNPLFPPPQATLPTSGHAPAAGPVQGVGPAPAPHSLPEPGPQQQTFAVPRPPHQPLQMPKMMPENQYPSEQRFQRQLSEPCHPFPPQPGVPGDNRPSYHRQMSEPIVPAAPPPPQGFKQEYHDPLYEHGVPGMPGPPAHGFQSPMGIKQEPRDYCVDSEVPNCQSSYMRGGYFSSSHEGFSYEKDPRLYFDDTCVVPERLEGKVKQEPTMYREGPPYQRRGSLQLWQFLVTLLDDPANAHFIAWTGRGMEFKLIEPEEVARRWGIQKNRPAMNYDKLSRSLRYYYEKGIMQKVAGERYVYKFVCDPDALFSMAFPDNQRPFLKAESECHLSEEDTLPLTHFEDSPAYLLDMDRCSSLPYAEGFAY
ETV6, sequence (P41212 whole entry): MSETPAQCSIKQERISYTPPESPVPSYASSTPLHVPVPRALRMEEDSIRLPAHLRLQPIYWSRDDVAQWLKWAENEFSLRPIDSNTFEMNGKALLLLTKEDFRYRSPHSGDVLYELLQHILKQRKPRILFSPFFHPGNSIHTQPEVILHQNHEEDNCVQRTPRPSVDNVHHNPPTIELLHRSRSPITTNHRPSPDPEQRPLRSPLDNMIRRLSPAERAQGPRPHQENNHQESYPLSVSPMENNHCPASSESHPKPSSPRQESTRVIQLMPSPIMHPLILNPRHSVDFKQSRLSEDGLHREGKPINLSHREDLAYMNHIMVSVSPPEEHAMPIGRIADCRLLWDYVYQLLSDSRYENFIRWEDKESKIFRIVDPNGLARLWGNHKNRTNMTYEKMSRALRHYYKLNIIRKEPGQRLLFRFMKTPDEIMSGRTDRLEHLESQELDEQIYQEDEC
HSF1, sequence (Q00613 whole entry): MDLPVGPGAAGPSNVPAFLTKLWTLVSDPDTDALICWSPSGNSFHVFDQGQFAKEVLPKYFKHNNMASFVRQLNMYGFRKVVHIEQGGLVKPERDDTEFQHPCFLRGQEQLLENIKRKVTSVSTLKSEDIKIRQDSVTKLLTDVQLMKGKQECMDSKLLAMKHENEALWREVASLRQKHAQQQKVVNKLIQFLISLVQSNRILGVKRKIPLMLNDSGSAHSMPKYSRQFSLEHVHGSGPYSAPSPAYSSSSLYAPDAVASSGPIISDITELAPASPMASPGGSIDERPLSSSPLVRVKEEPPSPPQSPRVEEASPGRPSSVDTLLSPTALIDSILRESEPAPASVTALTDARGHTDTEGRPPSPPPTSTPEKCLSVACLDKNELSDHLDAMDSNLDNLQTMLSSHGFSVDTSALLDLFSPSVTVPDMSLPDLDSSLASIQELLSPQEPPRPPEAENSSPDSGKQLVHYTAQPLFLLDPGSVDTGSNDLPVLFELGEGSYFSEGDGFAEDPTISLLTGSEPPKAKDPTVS
CRX, sequence (O43186 whole entry): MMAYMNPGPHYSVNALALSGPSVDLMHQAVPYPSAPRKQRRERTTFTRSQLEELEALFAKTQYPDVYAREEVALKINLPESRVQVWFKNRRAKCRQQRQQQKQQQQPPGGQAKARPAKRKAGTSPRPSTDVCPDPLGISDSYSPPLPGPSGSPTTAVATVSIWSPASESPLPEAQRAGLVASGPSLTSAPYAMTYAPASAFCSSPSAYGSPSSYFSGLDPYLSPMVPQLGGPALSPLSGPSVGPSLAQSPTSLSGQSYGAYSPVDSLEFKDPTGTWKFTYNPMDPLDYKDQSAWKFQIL

Take TATGAA: the binding signal is 1.14 fold enrichment (6-mer frequency, TF over GST control) in the assay with FEV; 1.12 fold enrichment (6-mer frequency, TF over GST control) in the assay with ETV5; 1.21 fold enrichment (6-mer frequency, TF over GST control) in the assay with HSF1; 1.4 fold enrichment (6-mer frequency, TF over GST control) with SPIC; 1.26 fold enrichment (6-mer frequency, TF over GST control) with ELF4; 1.13 fold enrichment (6-mer frequency, TF over GST control) with ELK4. The binding signal was 1.17 fold enrichment (6-mer frequency, TF over GST control) with ETV2; 1.29 fold enrichment (6-mer frequency, TF over GST control) with ELF3; 1.25 fold enrichment (6-mer frequency, TF over GST control) with CRX; 1.14 fold enrichment (6-mer frequency, TF over GST control) with ETV1; 1.21 fold enrichment (6-mer frequency, TF over GST control) with ERF; 1.21 fold enrichment (6-mer frequency, TF over GST control) in the assay with ETV3L. Also, the binding signal with ETS2 was 1.27 fold enrichment (6-mer frequency, TF over GST control); with SPDEF, 1.16 fold enrichment (6-mer frequency, TF over GST control); with ETV7, 1.2 fold enrichment (6-mer frequency, TF over GST control); in the assay with ELF5 it was 1.07 fold enrichment (6-mer frequency, TF over GST control); with ETV3, 1.17 fold enrichment (6-mer frequency, TF over GST control); with ETV6, 1.13 fold enrichment (6-mer frequency, TF over GST control).
